Rows were chosen to be rich in hits. Some 4.7% of all compounds tested hit in one or more screens of this group.
D1 potentiator – human D1 dopamine receptor positive modulation; 360,000 tested, 0.036% active; AID 504651; potentiation, % at 10 µM; HEK293 TREx D1 cells, calcium flux, dopamine EC20 potentiation; P21728; in the data active means potentiation above about 30%
Target sequence (P21728 whole entry, looked up): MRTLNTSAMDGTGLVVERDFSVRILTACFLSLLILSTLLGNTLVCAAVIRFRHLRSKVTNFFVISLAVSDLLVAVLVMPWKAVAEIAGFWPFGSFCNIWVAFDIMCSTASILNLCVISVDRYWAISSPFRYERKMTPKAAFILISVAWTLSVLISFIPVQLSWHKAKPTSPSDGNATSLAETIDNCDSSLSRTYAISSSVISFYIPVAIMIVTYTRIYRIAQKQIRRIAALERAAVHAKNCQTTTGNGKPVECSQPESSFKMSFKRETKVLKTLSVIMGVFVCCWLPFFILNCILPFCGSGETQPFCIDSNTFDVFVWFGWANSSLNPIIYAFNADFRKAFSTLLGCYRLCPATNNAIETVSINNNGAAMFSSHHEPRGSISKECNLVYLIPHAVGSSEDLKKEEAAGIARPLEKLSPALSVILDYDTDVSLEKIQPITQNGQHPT
TRHR enhancer – TRH receptor (human) allosteric enhancement. P34981. TRHR cells, fluo-8 calcium fluorescence, EC20 TRH enhancement. enhancement, % at 2 µM. 360,000 tested, 0.66% active; in the data active means enhancement above about 30%
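Enhancer read-out: after compound pinning and an initial kinetic agonist-mode read, an EC20 of TRH (10 nM final) was injected and fluo-8 calcium signal (Ex 480/Em 530) followed at 1 s/cycle for 100 cycles in TRHR-expressing cells.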
TRHR ag – TRH receptor (human) agonism. P34981. TRHR cells, calcium flux fluo-8, FDSS agonist mode. activation, % at 2 µM. 360,000 tested, 0.18% active. AID 493084
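TRHR-expressing cells loaded with fluo-8 calcium dye; 23 nL library compound pin-transferred, kinetic FDSS fluorescence (Ex 480/Em 530) recorded about 180 s for agonist-induced calcium release, before a 10 nM TRH EC20 addition for potentiator mode.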
D1 antag – blocks dopamine activation of the human D1 receptor. AID 504652. P21728. 360,000 tested, 3.2% active. HEK293 TREx D1 cells, calcium flux, dopamine EC80; hits give low values. activity change, negative = inhibition, % at 10 µM; in the data active means activity change below about -30%
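Tetracycline-induced HEK293 Trex D1 cells, force-coupled to calcium, dye-loaded; compounds added and read 180 s, then EC80 dopamine added and calcium flux tracked kinetically another 180 s.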
D1 agonist – agonists of human D1 dopamine receptor. P21728. HEK293 T-REx D1 cells, calcium flux, agonist mode. activation, % at 2 µM. 360,000 tested, 1% active
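Tetracycline-induced HEK293 TREx D1 cells, force-coupled to calcium signalling, were dye-loaded with a no-wash calcium kit. Compound was pin-added after a 10 s baseline. Fluorescence was read kinetically at 1 cycle/s for 180 s, with calcium rises flagged as agonism.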
Of the large screens only hits and unclear results are named; the others gave an inactive call; ! = repeats disagree. Unless noted, no stated cut-off is given here; in the data, active means activation above about 30%; inactive means the rest.

COc1ccc(N2CCN(C(=O)C3(S(=O)(=O)c4ccc(C)cc4)CC3)CC2)cc1	D1 antag -58
Cc1ccc(S(=O)(=O)/C(=C\N(C)C)c2cnc(Cl)s2)cc1	none
CN(C)CCNc1nc2sc3c(c2c(=O)n1-c1ccc(F)cc1)CCCCC3	none
O=C(CCCn1c(SCC(=O)NCC2CCCO2)nc2ccccc2c1=O)NCc1ccccc1 (configuration not stated)	none
O=C(NC1CCCC1)c1cccc2c1C(=O)c1ccc(N3CCCCC3)cc1S2(=O)=O	none
CC1CCCN(CCCNC(=O)c2ccc3c(c2)N(Cc2ccc(F)cc2)C(=O)c2ccccc2S3=O)C1 (configuration not stated)	D1 agonist 39.4
Cc1ccc(Cn2cc(C(=O)c3ccc4c(c3)OCO4)c(=O)c3cc(C)ccc32)cc1	none
O=C(NC1CCCC1)c1cc(-c2cccs2)on1	D1 antag -42.0
Cc1[nH]n(-c2ccc([N+](=O)[O-])cc2)c(=O)c1C=NCCc1c[nH]c2ccccc12	D1 antag -36
CN1C(=O)c2cccc3c(Cl)ccc(c23)C1=O	none
CCCCN(C)C(=O)C1CCC(CNS(=O)(=O)c2ccc3c(c2)CC(C)N3C(=O)C2CC2)CC1 (configuration not stated)	D1 antag -43
CCCOc1ccc(N2C(=O)CC(N3CCC(O)(c4cccc(C(F)(F)F)c4)CC3)C2=O)cc1 (configuration not stated)	D1 antag -32
CCn1cc(C(=O)N(C)c2cc(C)ccc2OC)c2cc(OC)c(OC)cc2c1=O	none
Cc1onc(-c2c(F)cccc2Cl)c1C(=O)Nc1c(C)n(C)n(-c2ccccc2)c1=O	none
Cc1ccc(NC(=O)C(Cc2ccccc2)NS(=O)(=O)c2cccs2)cc1Cl (configuration not stated)	D1 antag -42
O=C(O)c1ccc(CSc2nnc(SCc3ccccc3)s2)cc1	D1 antag -47
Cc1ccc(S(=O)(=O)N2CCN(CC(=O)Nc3ccnn3C3CCCC3)CC2)cc1	D1 antag -37
Cc1nn(C(C)C(=O)NCCN2CCCCCC2)c(=O)c2nn(-c3ccccc3)c(C)c12 (configuration not stated)	TRHR enhancer 30.3
CC(C)[C@H](NC(=O)N1CCn2c1nc1ccccc12)C(=O)N[C@H](Cc1ccccc1)C(=O)O	none
COc1ccccc1CNC(=O)c1ccc(C)s1	D1 antag -46.3
O=C(Cc1cccc(C(F)(F)F)c1)Nc1cc(S(=O)(=O)N2CCOCC2)ccc1N1CCCC1	D1 antag -43
CCc1ccc(NC(=O)C(CC)n2c(=O)c(C(F)(F)F)nc3ccccc32)cc1 (configuration not stated)	none
C=CCn1c(SCC(=O)N2CCCCC2)nc(O)cc1=O	D1 antag -63.3
CN(C)c1nc(NCc2ccccc2)nc(SCC(=O)Nc2ccc(Cl)c(Cl)c2)n1	none
CS(=O)(=O)n1nc(-c2cccnc2)nc1NCc1ccccc1	none
CC(CNC(=O)c1cnn(-c2ccc(F)cc2)c1-n1cccc1)c1ccccc1 (configuration not stated)	none
Cc1oc2cc(O)ccc2c(=O)c1Oc1ccc(F)cc1	none
CN(C(=O)CSc1nc2ccc(NC(=O)COc3ccc(F)cc3)cc2s1)c1ccccc1	none
O=C(C1CCN(S(=O)(=O)Cc2ccccc2)CC1)N1CCN(c2ccccc2F)CC1	none
Cc1cccc(-n2c(O)c(/C=N/NC(=O)c3ccccc3Cl)c3ccccc3c2=O)n1	none
O=C(NC(NNc1ccc([N+](=O)[O-])cc1)(C(F)(F)F)C(F)(F)F)c1ccc(F)cc1	none
Cc1ccc(C(=O)c2cn(Cc3cc(C)ccc3C)c3nc(C)ccc3c2=O)cc1	none
CSCCC(NC(=O)c1ccc(Cl)cc1)C(=O)OCC(=O)c1ccc[nH]1 (configuration not stated)	D1 antag -35
COC(=O)c1ccccc1NC(=O)Cn1c(=O)n(-c2ccc(C)cc2)c(=O)c2ccccc21	none
Cc1ccc(S(=O)(=O)NCCC(=O)NCC(c2ccco2)N2CCCCC2)cc1C (configuration not stated)	none
CCOC(=O)CSc1nc(C)c(C(=O)OCC)s1	D1 antag -35.2
CN(C)CCCN(C(=O)CCc1ccccc1)c1nc2ccc(Cl)cc2s1	D1 agonist 31

Compound activity deposited in PubChem by National Center for Advancing Translational Sciences (NCATS).
